# In PubChem BioAssay AID939 (National Center for Advancing Translational Sciences (NCATS), 2007):
# Results filed as inconclusive are left out.
# Experiment: Confirmation Concentration-Response Assay for Agonists of the Thyroid Stimulating Hormone Receptor
# Conditions: HEK293 TSHR-CNG cells, membrane potential dye, cAMP; measured here: parental HEK293 counter-screen max
# Summary of the method: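 Read-out: membrane potential dye fluorescence (emission 590 nm) after 30 min compound exposure, reflecting cAMP-gated CNG opening in TSHR/CNG HEK 293 cells. Dye with 100 uM RO 20-1724 pre-equilibrated 60 min at room temperature. CNG-only parental cells control.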
row,Structure (SMILES),max response [%]
1,Cc1ccccc1NC(=O)N1C2CCCC1CC(NC(=O)C1CC1)C2 (stereo not given),20.1
2,O=C1C=C(NCc2ccccc2)C2(CCCCC2)O1,16.9
3,Cc1cccc(NC(=O)CSc2nnc(-c3ccccc3)n2N)c1C,-2.22
4,CC(=O)N1CCCc2cc(S(=O)(=O)N(CC(C)C)CC(C)C)ccc21,14.4
5,C=CCn1c(COc2ccccc2F)nnc1SCC(=O)N1CC(=O)Nc2ccccc21,-6.56
6,COc1cccc(C(c2nnnn2Cc2ccccc2)N2CCN(C(=O)c3ccco3)CC2)c1OC (stereo not given),-3.51
7,O=C(Nc1ccc(N2CCOCC2)cc1)C1CC1,5.07
8,CC(=O)Nc1ccc(S(=O)(=O)N(C)c2ccccc2)cc1,4.53
9,CCSCCOC(=O)C1=C(C)N(C)C(=O)NC1c1cc(OC)ccc1OC (stereo not given),7.65
10,CCOC(=O)c1cnc(-n2nc(C)cc2C)nc1-n1nc(C)cc1C,-6.3
11,COC(=O)C1=C(C)OC(N)=C(C#N)C1C1CCCCC1 (stereo not given),16.5
12,Cc1occc1-c1nnc(SCC(=O)Nc2ccccc2)n1C(C)c1ccccc1 (stereo not given),-10
13,CN1C(=O)N(C)C2(c3ccccc3)Nn3c(s/c(=C/c4ccco4)c3=O)=NC12c1ccccc1 (stereo not given),-0.854
14,c1ccc(-n2cnc3cc(NCc4ccncc4)ccc32)cc1,1.12
15,CCn1c(=O)c(C(=O)CN2CCCc3ccccc32)c(N)n(Cc2ccccc2)c1=O,-16.6
16,COC(=O)C1=C(C)OC(N)=C(C#N)C1c1c(C)nn(-c2ccccc2)c1Cl (stereo not given),6.03
17,COC(=O)c1cc(NC2c3ccccc3C(=O)N2c2cccnc2)cc(C(=O)OC)c1 (stereo not given),17.7
18,COc1cc2c(N3CCOCC3)cc(O)c(CC(=O)Nc3ccccc3)c2cc1OC,-10.7
19,CCCC(=O)C1=C(SCC)CC(C)(C)C(C(=O)OC)C1=O (stereo not given),9.56
20,Cc1ccccc1NC(=O)CSc1nnc(-c2ccoc2C)n1CCc1ccccc1,20.3
21,COc1cc(NC(=O)c2cc(-n3cnnc3)ccc2Cl)cc(OC)c1,-1.27
22,COc1ccc(S(=O)(=O)NCCC(=O)NCc2ccc(F)cc2)cc1,-8.89
23,Cc1nc2ccc(Br)cn2c(=O)c1Cl,-3.12
24,CSc1nc(NC(C)(C)C)nc(Oc2ccc(=O)[nH]n2)n1,-2.82
25,Cc1ccc(C)c(Cn2c(C(C)O)nc3ccccc32)c1 (stereo not given),-2.8
26,Nc1cc(CN2C(=O)c3ccccc3C2=O)cc(Cl)c1O,4.5
27,COc1ccc(-c2cc(C(F)(F)F)nc(SCCC(=O)N3CCOCC3)n2)cc1,13
28,Cc1cc(Cl)c(S(=O)(=O)Nc2ccc3c(c2)OCO3)cc1OCC(N)=O,-8.28
29,Cn1cccc1Cc1nnc(SCC(N)=O)n1CCc1ccccc1,3.14
30,COc1cc(/C=N/n2c(SC)nnc(C(C)(C)C)c2=O)ccc1O,-7.99
